TDP1 cell noCPT – qHTS for Inhibitors of human tyrosyl-DNA phosphodiesterase 1 (TDP1): qHTS in cells in absence of CPT. DT40 Tdp1-/- hTDP1 cells, no CPT, ATP luminescence, 48 h. Potency, µM (highest dose often 46.2 µM), for inactives: at the highest dose activity change, negative = growth inhibition, actives largely listed as inhibitors. hit rate 15% among 420,000. AID 686978, 2013; also: potency is read from the fitted curve at half-maximal effect; nearly all actives have a fitted effect of over 55% in size
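No-CPT arm: Tdp1-/-;hTDP1 DT40 cells (400/well) plus compounds, incubated ≥48 hr at 37 °C. Readout CellTiter-Glo luminescence.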
TDP1 cell CPT – growth inhibition of DT40 Tdp1-/-;hTDP1 cells with camptothecin (screen for TDP1 inhibitors); chicken DT40 Tdp1-/-;hTDP1 cells + 20 nM CPT, ATP luminescence, 48 h; AID 686979; hit rate 12% among 420,000; Potency, µM (titrated, usually from 46.2 µM), inactives show at the highest dose activity change, negative = growth inhibition, hits mostly inhibitors; also: potency is read from the fitted curve at half-maximal effect; nearly all actives have a fitted effect of over 55% in size
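Chicken DT40 Tdp1-/- cells complemented with human TDP1, 400 cells/well, exposed to compounds plus 20 nM camptothecin for at least 48 h at 37 C; viability read as ATP content by CellTiter-Glo luminescence.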
IL-1B inflam inh – inhibitors of inflammasome signaling (IL-1 beta secretion); THP-1 LPS/ATP IL-1B secretion, AlphaLISA, 16 h; active compounds read low; hit rate 4.7% among 360,000; activity change, % at 57.5 µM; AID 743279; in the data active = activity change below about -50%; inconclusive = mostly about -30% to -49%
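Secreted IL-1B measured by AlphaLISA bead assay after 16 h compound exposure of THP-1 cells; compounds (final up to 57.5 uM) added 1 h before LPS (250 ng/mL) and ATP (1.25 mM) stimulation; lower signal means less secretion.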
HT1080 IDH1KD tx – kills HT-1080 cells with IDH1 knockdown; HT-1080 IDH1 knockdown viability, ATP luminescence, 48 h; Potency, µM (top dose mostly 46.1 µM), without a hit: at the top dose activity, negative = toxicity, usual class: cytotoxic; hit rate 2% among 360,000; AID 686971;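 also: potency is read from the fitted curve at half-maximal effect; 0% = DMSO wells and -100% = cell-free medium wells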
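In this qHTS, HT-1080 cells depleted of IDH1 are exposed for 48 h at 37 °C to compound titrations. Toxicity is scored from CellTiter-Glo luminescence, with DMSO as full viability and medium alone as none.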
HT1080NT lethal – kills 2HG-producing HT-1080-NT fibrosarcoma cells; Potency, µM (top dose mostly 46.1 µM), for the others: at the highest dose activity, negative = less viability, usual class: cytotoxic; hit rate 1.6% among 360,000; HT-1080-NT fibrosarcoma viability, CellTiter-Glo ATP luminescence, 48 h; AID 686970;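 also: NT is the 2HG producing partner of a matched IDH1 knockdown line; potency is read from the fitted curve at half-maximal effect; 0% = DMSO-treated cells and -100% = media-only wells without cells; nearly all actives have a fitted effect of over 55% in size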
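HT-1080-NT fibrosarcoma cells (2HG-overproducing), 750 cells/well in RPMI with 5% FBS, dosed after 2 h and incubated 48 h at 37C. CellTiter-Glo luminescence normalized to DMSO and no-cell wells; concentration-response curves fitted and classed.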
* hit, by the source's call; ? = inconclusive; nt = no result shown; ! = a repeat was not active. Rows were chosen to be rich in hits. Some 19% of all compounds tested hit in one or more screens of this group. Unless noted, calls follow the shape of the dose curve; as a rule, active = well fitted curve in the direction sought with a large enough effect; inconclusive = small, poorly fitted or top-dose-only effect, or another doubt; inactive = no such curve, though single readings can be large; an effect the other way counts as inactive or inconclusive. Unless noted, % is scaled to controls: 0 for no effect and ±100 for the full control effect.

SMILES | TDP1 cell noCPT | TDP1 cell CPT | IL-1B inflam inh | HT1080 IDH1KD tx | HT1080NT lethal
Cn1nc(C(F)(F)F)c(/C=N/OC(=O)c2ccccc2)c1Sc1ccc(Cl)cc1 | 23µM* | 23µM* | ? | -21% | -28%
CCCn1nc(C(=O)Nc2nnc(CC)s2)c2ccccc2c1=O | 3% | 47% | 30 | -1% | 3%
COc1ccccc1C(CC(=O)c1ccccc1)C(=O)c1ccccc1 (stereo not drawn) | ? | ? | 10 | ? | ?
CN(Cc1ccccc1)N=Nc1nc[nH]c1C(N)=O | -9% | ? | 28 | -12% | -25%
CC(C(=O)NCCSCc1cccc(Cl)c1)N(c1ccccc1)S(C)(=O)=O (stereo not drawn) | 13µM*! | 21µM*! | -1 | -1% | -15%
COc1ccc(C(=O)NCCN2CCN(C(=O)c3ccc(OC)cc3)CC2)cc1 | -31% | 4% | -5 | 0% | -3%
CC1=C(C(=O)Nc2nc3ccccc3s2)C(c2ccco2)C(C#N)=C(SCC(=O)NC2CCCCC2)N1 (stereo not drawn) | 21µM* | 13µM* | ? | -20% | -19%
O=C(Nc1ccccc1Br)C1CC(=O)N(c2ccc3c4c(cccc24)CC3)C1 (stereo not drawn) | 21µM* | 23µM* | ? | ? | ?
COc1cc(C(=O)O/N=C2\C=CC(=O)C=C2C)cc(OC)c1OC | ? | 12µM* | 24 | 15% | 5%
O=C1C=C(c2ccc(C(=O)O)cc2)C[C@@H](c2ccc(F)cc2)C1 | -10% | -29% | 37 | -4% | -5%
CN(CCCS(=O)(=O)[O-])c1ccc(/C=C/c2ccc3ccccc3[n+]2C)cc1 | ? | -15% | 10 | -3% | 1%
Cc1cc(Br)ccc1NC(=O)CN(C)C(=O)C1CCN(C(=O)c2ccc(Cl)cc2)CC1 | ? | ? | -27 | -4% | -5%
O=C(N/N=C/c1ccccc1Cl)c1cccc(F)c1 | -1% | -5% | ? | -1% | -5%
Cc1ccc(C)c(C(=O)COC(=O)c2ccccc2N2C(=O)C3C4CCC(C4)C3C2=O)c1 (stereo not drawn) | 21µM* | 21µM* | -11 | -3% | 0%
CC1CCN(C(=O)c2ccc([N+](=O)[O-])o2)CC1 | -13% | ? | -24 | -3% | 14%
O=C(c1sccc1Br)N1CCN(Cc2ccc3c(c2)OCO3)CC1 | ? | -29% | -71* | -15% | -1%
CCOC(=O)Nc1ccc2c(COC(=O)C(NS(=O)(=O)c3ccc(Cl)cc3)C(C)O)cc(=O)oc2c1 (stereo not drawn) | ? | ? | -16 | 0% | 0%
O=C(COC(=O)c1cc(-c2cccs2)nn1-c1ccccc1)Nc1ccc(F)c([N+](=O)[O-])c1 | -21% | -25% | -5 | -5% | -1%
O=C1COc2ccc(-c3n[nH]c(=O)c4ccccc34)cc2N1 | ? | -10% | 35 | -5% | -8%
CC(O)CNCCCOc1ccc(Cl)cc1C(C)(C)C (stereo not drawn) | 13µM* | 13µM* | -66* | ? | 18µM*
Fc1ccc2nc(Nc3nc4cc5c(cc4s3)OCCO5)sc2c1 | ? | 16µM* | 0 | ? | -12%
CCc1ccc(-n2c(SCc3ccccc3C)nc3[nH]ncc3c2=O)cc1 | 21µM* | ? | nt | nt | nt
CCOC(=O)C1(C)CCCN(C(=O)c2cccnc2)C1 (stereo not drawn) | 17% | -16% | 2 | 9% | 6%
Cc1ccc(S(=O)(=O)Nc2ccc3c(c2)nc(CCN2CCCCC2)n3C)cc1 | ? | -12% | -92* | ? | -26%
Cc1ccccc1N(C(=O)CNC(=O)c1ccco1)C(C(=O)NC1CCCC1)c1ccncc1 (stereo not drawn) | -5% | 2% | 15 | 15% | 1%
CCOc1ccc2nc(SC3CC(=O)N(c4ccccc4)C3=O)sc2c1 (stereo not drawn) | 3.7µM* | 2.9µM* | 6 | ? | ?
O=C(c1cc2sccc2n1Cc1ccccc1)N1CCN(c2nc3ccccc3s2)CC1 | 15µM* | 15µM* | -3 | 8.2µM* | -5%
CC1CCCCN1C(=O)c1cc2ccccc2cc1O (stereo not drawn) | ? | -28% | -27 | -7% | -3%

Screening results deposited in PubChem BioAssay by National Center for Advancing Translational Sciences (NCATS).
